# Test results as given in PubChem BioAssay.
# Several values for one entry are separate records, joined by “and”; a condition that tells them apart may be missing. Identical values can stand only once. Inconclusive results are not listed. Some structures have more than one record in an assay (separate samples or runs), and their calls can disagree. Activity calls are given as the source filed them. Rule as the data show it, unless noted: active = inhibition above about 80%; inactive = the rest.
# How the values were obtained:
# [1] = growth inhibition of DIPG glioma cells, dose response, cell-based, SU-DIPG-XIII, MIPE4.0, CellTiter-Glo, qHTS (AID 1347061; cut-off not given, nearly all actives have AC50 up to about 37 µM;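 also: cells exposed to compound for 48 hours before readout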); details: SU-DIPG-XIII viability, CellTiter-Glo ATP luminescence
# [2] = growth inhibition of DIPG glioma cells, dose response, cell-based, JHH-DIPG-1, MIPE4.0, CellTiter-Glo, qHTS (AID 1347062; cut-off not given, nearly all actives have AC50 up to about 27 µM;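 as to AC50: cells exposed to compound for two days before readout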); details: JHH-DIPG-1 viability, CellTiter-Glo ATP luminescence
# [3] = viability loss in pontine glioma line – cell-based, SU-DIPG-XXV, MIPE5.0, CellTiter-Glo, qHTS, dose response (AID 1347065; cut-off not given, nearly all actives have AC50 up to about 26 µM;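 also: cells exposed to compound for 48 hours before ATP readout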); details: CellTiter-Glo ATP luminescence
# [4] = JHH-DIPG-1 glioma cell viability, MIPE5.0 library, CellTiter-Glo luminescence, qHTS (AID 1347067; cut-off not given, nearly all actives have AC50 up to about 26 µM;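 also: cells exposed to compound for 48 hours before readout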); details: JHH-DIPG-1 glioma viability, CellTiter-Glo ATP luminescence
# [5] = SU-DIPG-XXV glioma cell viability, MIPE5.0 library, qHTS (AID 1347068; cut-off not given, nearly all actives have IC50 up to about 30 µM)
# [6] = SU-DIPG-VI glioma cell viability, MIPE4.0 library, CellTiter-Glo luminescence, qHTS (AID 1347066; cut-off not given, nearly all actives have AC50 up to about 30 µM;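 also: cells exposed to compound for 48 hours before readout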); details: CellTiter-Glo ATP luminescence
# [7] = LFS_MB_P medulloblastoma growth inhibition, cell-based, chromothripsis tumors, cisplatin or BGB combos (AID 1671449); details: LFS_MB_P medulloblastoma cells;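 also: cells exposed for 96 hours; 0% = vehicle DMSO and 100% = killing by high DMSO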
# [8] = HDN33 neuroblastoma growth inhibition, cell-based, chromothripsis tumors, cisplatin or BGB combos (AID 1671450); details: HDN33 neuroblastoma cells, stronger effect = higher value;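 also: cells exposed to compound for four days; 0% = vehicle DMSO and 100% = cell killing by high DMSO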
# [9] = ICB984 medulloblastoma cell growth inhibition, synergistic combos for chromothripsis tumors, cisplatin or BGB combos (AID 1671451; call rule not given here;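 also: cells exposed for 96 hours before readout; 0% = vehicle DMSO and 100% = killing by high DMSO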); details: ICB984 medulloblastoma cells, drug combinations, stronger effect = higher value
# [10] = LFS_MB_1R medulloblastoma cell growth inhibition, synergistic combos for chromothripsis tumors, cisplatin or BGB combos (AID 1671452); details: LFS_MB_1R medulloblastoma cells, stronger effect = higher value;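 also: cells exposed for 96 hours before readout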
# [11] = HTB85 osteosarcoma cell growth inhibition, synergistic combos for chromothripsis tumors, BGB or cisplatin IC20 combos (AID 1671453); details: HTB85 osteosarcoma cells, drug combinations, stronger effect = higher value;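 also: cells exposed for 96 hours before readout; 0% = vehicle DMSO and 100% = high DMSO killing control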
# [12] = MDA-MB-436 breast carcinoma cell growth inhibition, synergistic combos for chromothripsis tumors, BGB or cisplatin combos (AID 1671458; call rule not given here;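 also: cells exposed for 96 hours; 0% = vehicle DMSO and 100% = killing by high DMSO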); details: MDA-MB-436 breast carcinoma growth inhibition, drug combinations, stronger effect = higher value
# [13] = growth inhibition of BT084 medulloblastoma cells, cell-based, ICGC_MB145, cisplatin and BGB IC40 combos (AID 1671461); details: drug combinations, stronger effect = higher value;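 also: cells exposed to drugs for 96 hours; 0% = vehicle DMSO and 100% = high DMSO full killing control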
# [14] = growth inhibition of RCMB18 medulloblastoma cells, cell-based, cisplatin and BGB IC40 combos (AID 1671462); details: stronger effect = higher value;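 also: cells exposed to compound for four days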
# [15] = growth inhibition of CRL1545 osteosarcoma cells, cell-based, cisplatin and BGB IC20 combos (AID 1671464); details: stronger effect = higher value;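 also: cells exposed to compound for 96 hours before readout; 0% = vehicle DMSO and 100% = high DMSO killing control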
# [16] = measured here: combination with BGB IC40, at 0.05 µM
# [17] = measured here: with BGB IC20 combination, at 0.5 µM
# [18] = measured here: with cisplatin IC20 combination, at 0.5 µM
# [19] = measured here: combination with cisplatin, at 0.5 µM
structure (smiles),measurement,setting,value
CN1CCc2c(n(Cc3ccc(C(=O)NO)cc3)c3ccccc23)C1,outcome,[1],inactive
same,AC50,[2],23.5 µM (active)
same,AC50,[3],18.6 µM (active)
COCCNCCCn1c(C(=O)CF)c(-c2ccc(C)cc2)c2c(N)ncnc21,outcome,[1],inactive
same,outcome,[2],inactive
same,outcome,[4],inactive
same,outcome,[5],inactive
O=c1c(-c2ccc(O)cc2)coc2cc(OC3O[C@H](CO)[C@@H](O)[C@H](O)[C@H]3O)cc(O)c12 (stereo partly specified),AC50,[1],20.9 µM (active)
same,outcome,[2],inactive
same,outcome,[6],inactive
CC(C)(C)C(=O)Oc1ccc2c(c1)nc(NC(=O)c1cccc([N+](=O)[O-])c1)n2CCCO,outcome,[1],inactive
same,outcome,[2],inactive
same,outcome,[6],inactive
same,outcome,[4],inactive
same,outcome,[5],inactive
C=C1c2cccc(O)c2C(O)=C2C(=O)[C@@]3(O)C(O)=C(C(N)=O)C(=O)[C@@H](N(C)C)[C@@H]3[C@@H](O)[C@H]12,outcome,[1],inactive
same,outcome,[2],inactive
same,outcome,[3],inactive
same,outcome,[6],inactive
same,outcome,[5],inactive
CCN1CCN(C(=O)N[C@H](C(=O)N[C@@H]2C(=O)N3C(C(=O)O)=C(CSc4nnnn4C)CS[C@@H]23)c2ccc(O)cc2)C(=O)C1=O,outcome,[1],inactive
same,outcome,[2],inactive
same,outcome,[6],inactive
CCCCC(=O)O[C@]1(C(=O)CO)[C@H](C)C[C@H]2[C@@H]3CCC4=CC(=O)C=C[C@]4(C)[C@@]3(F)[C@@H](O)C[C@@]21C,outcome,[1],inactive
same,outcome,[2],inactive
same,outcome,[6],inactive
Cc1cnc(CNC(=O)c2c(=O)c3ccc(N4CCCN(C)CC4)nc3n3c2sc2ccccc23)cn1,outcome,[1],inactive
same,outcome,[2],inactive
same,outcome,[3],inactive
same,outcome,[6],inactive
same,outcome,[5],inactive
same,inhibition,"[7]; at 0.5 µM, stronger effect = higher value",-32.6% (inactive) and -19.8% (inactive)
same,inhibition,"[7]; measured here: combination with BGB IC20, at 0.005 µM",-4.81% and -24.5%
same,inhibition,"[7]; measured here: combination with BGB IC40, at 0.005 µM",-1.91% and -28.2%
same,inhibition,[7]; [16],0.537% and -10.1%
same,inhibition,"[7]; measured here: combination with cisplatin, at 0.5 µM, stronger effect = higher value",-27% and -20.6%
same,inhibition,"[7]; measured here: combination with cisplatin, at 5 µM, stronger effect = higher value",126% and 65.2%
same,inhibition,"[8]; BGB combo, at 5 µM",99.9% and 61.4%
same,inhibition,[8]; at 0.5 µM,53.7% (inactive) and 26.5% (inactive)
same,inhibition,"[8]; cisplatin combo, at 5 µM",99.9% and 78%
same,inhibition,[8]; [17],51.6% and 27.6%
same,inhibition,[8]; [18],44.8% and 18.7%
same,inhibition,"[8]; single agent, at 5 µM",99.9% and 80.2%
same,inhibition,"[9]; BGB IC20 combo, at 0.005 µM",94.7% and -37.9%
same,inhibition,"[9]; BGB IC40 combo, at 0.005 µM",92.8% and -33.4%
same,inhibition,"[9]; BGB IC40 combo, at 0.05 µM",102%
same,inhibition,[9]; at 0.5 µM,-35% (inactive) and -18.1% (inactive)
same,inhibition,"[9]; cisplatin combo, at 0.05 µM",102%
same,inhibition,"[9]; cisplatin combo, at 0.5 µM",-48.5% and -27.9%
same,inhibition,"[9]; cisplatin combo, at 5 µM",-21.1% and -37.3%
same,inhibition,"[9]; measured here: 5 uM single agent, at 5 µM",-8.37% and -11.6%
same,inhibition,[10]; at 0.5 µM,6.38% (inactive) and -24.6% (inactive)
same,inhibition,[10]; [16],-8.97% and -9.02%
same,inhibition,[10]; [19],91.9% and 6.04%
same,inhibition,"[10]; measured here: combination with cisplatin, at 5 µM",104% and 102%
same,inhibition,[11]; at 0.5 µM,6.45% (inactive) and -21.5% (inactive)
same,inhibition,"[11]; measured here: with BGB IC20, at 0.5 µM",2.27% and -44.5%
same,inhibition,"[11]; measured here: with BGB IC20, at 5 µM",100% and 39.1%
same,inhibition,"[11]; measured here: with cisplatin IC20, at 0.5 µM",-0.545% and -23%
same,inhibition,"[11]; measured here: with cisplatin IC20, at 5 µM",99.9% and 26.3%
same,inhibition,"[11]; single agent, at 5 µM",100% and 41.7%
same,inhibition,[12]; at 0.5 µM,29.4% (inactive) and 4.69% (inactive)
same,inhibition,"[12]; measured here: BGB combination, at 0.5 µM",10.6% and -16.3%
same,inhibition,"[12]; measured here: BGB combination, at 5 µM",103% and -17.9%
same,inhibition,"[12]; measured here: cisplatin combination, at 0.5 µM",20.7% and -11.9%
same,inhibition,"[12]; measured here: cisplatin combination, at 5 µM",102% and 14.1%
same,inhibition,[13]; at 0.5 µM,-18.1% (inactive) and -56.2% (inactive)
same,inhibition,"[13]; cisplatin combination, at 0.5 µM",18.1% and -29.3%
same,inhibition,"[13]; cisplatin combination, at 5 µM",108% and 82.2%
same,inhibition,"[13]; measured here: BGB IC40 combination 0.05 uM, at 0.05 µM",77.5% and -15.1%
same,inhibition,"[13]; single agent, at 5 µM",106% and -74.4%
same,inhibition,[14]; at 0.5 µM,85.6% (active) and -19.4% (inactive)
same,inhibition,"[14]; cisplatin combo, at 5 µM",101% and 100%
same,inhibition,"[14]; measured here: BGB IC40 combination, at 0.05 µM",-21.6% and -12.2%
same,inhibition,[14]; [19],95.7% and -7.59%
same,inhibition,"[14]; single agent, at 5 µM",101%
same,inhibition,[15]; at 0.5 µM,38.3% (inactive) and -17.2% (inactive)
same,inhibition,[15]; [17],36.7% and -12.7%
same,inhibition,[15]; [18],39% and -19.4%
same,inhibition,"[15]; single agent, at 0.05 µM",2.42% and -7.19%
same,inhibition,"[15]; single agent, at 5 µM",99.9%
